Source: PubChem BioAssay (NCI)
The panel holds about 83,000 compounds, 20% with a hit somewhere; the sample as a whole holds those more often.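 Growth was measured after 48 h exposure to one concentration of compound in 96-well plates. Values under 10 count as active.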 Unmarked numbers belong to inactive results. Active and inactive are the calls of the source.

These molecules were tested on T-47D breast (assay: NCI-60 one-dose screen, 48 h (100 = growth as untreated, 0 = no growth, -100 = all killed)). Conditions: 10 µM unless noted.

| SMILES | growth |
| --- | --- |
| COc1cc2nc(NC3CCC3)nc(NC3CCN(C(C)C)CC3)c2cc1OC | -7.17% (active) |
| O=C(c1nc2ccccc2[nH]1)C1[C@@H](c2cccc(O)c2)C2CC3CCCCC3N2[C@@]12C(=O)Nc1cc(Cl)ccc12 (stereo not given in full) | 34.3% |
| CCN1C(=O)N(c2ccccc2)C2NN=c3s/c(=C4\C(=O)N(C(C)C)c5ccccc54)c(=O)n3C21 (stereo not given) | 53.8% |
| Cc1sc2ncn(CC(=O)Nc3ccc(S(N)(=O)=O)cc3)c(=O)c2c1C | 96.5% |
| COC(=O)c1c2c(c(C)[n+]([O-])c1C)C(=O)C(NCc1ccc(F)c(F)c1)=CC2=O | 10.9% |
| CNCCNc1nc2ccccc2c2c(=O)c3cccc(OC)c3sc12 | 54.4% |
| CNCCNc1nc2ccccc2c2c(=O)c3cccc(C)c3sc12 | 49.3% |
| COc1cc(/C=C2\Oc3cc(OCCCN4CCCC4)ccc3C2=O)cc(OC)c1 | 88.8% |
| COC(=O)[C@H](NC(=O)C1(C)CCC[C@]2(C)[C@H]3C[C@H]4C(C(C)C)=C[C@]3(CC[C@@H]12)[C@@H]1C(=O)CCC(=O)[C@@H]14)C(C)C (stereo not given in full) | 94.2% |
| COc1cc(/C=C2\CN(C)C/C(=C\c3cc(CN4CCCCC4)c(O)c(OC)c3)C2=O)cc(CN2CCCCC2)c1O | 67.2% |
| O=S(=O)(Nc1ncccn1)c1ccc(NC2Nc3nc4ccccc4nc3S2)cc1 (stereo not given) | 101% |
| O=C1CCC(N2C(=O)c3cccc(NCCCCCCOc4ccc(Nc5nccc(Nc6ccccc6)n5)cc4)c3C2=O)C(=O)N1 (stereo not given) | 39.5% |
| Cc1c(-c2csc(-n3nc(C(F)(F)F)cc3C(F)(F)F)n2)no[n+]1[O-] | 87.5% |
| O=C(NCc1ccccc1)C1CN(c2ccc(Cl)cc2)N(c2ccc(Cl)cc2)C1=O (stereo not given) | 63.9% |
| c1ccc2c(c1)oc1cc3sccc3nc12 | 101% |
| CCCCC1COc2cccc3c2N1C=C/C3=C\C(=O)N(C)c1ccccc1 (stereo not given) | 41.6% |
| COc1cc(/C=C/C(=O)c2ccc(Nc3nc(NCCO)nc(N4CCOCC4)n3)cc2)cc(OC)c1OC | 32.1% |
| Cc1cccc2c(=O)c3c(sc12)c(NCCCNCCO)nc1ccccc13 | 62.7% |
| COc1cc(/C=C2\CN(C)C/C(=C\c3cc(CN4CCCC4)c(O)c(OC)c3)C2=O)cc(CN2CCCC2)c1O | 79.7% |
| O=C(/C=C/c1ccc(C(F)(F)F)cc1)c1ccc(Nc2nc(NCCO)nc(N3CCOCC3)n2)cc1 | 32.7% |
| NCCOc1ccccc1/C=C1\c2ccccc2-c2ccc([N+](=O)[O-])cc21 | 12.5% |
| O=C(/C=C/c1ccc(F)cc1)c1ccc(Nc2nc(NCCO)nc(Nc3ccc(Cl)cc3)n2)cc1 | 41.5% |
| O=c1oc2ccc(Br)cc2c(=O)n1-c1ccc(Br)cc1F | -1.51% (active) |
| NCCNc1nc2ccccc2c2c(=O)c3cc(F)cc(Cl)c3sc12 | -45.6% (active) |
| CCCN1CCN(c2ccc3nc(-c4ccc5nc(-c6cc(OC)ccc6OC)[nH]c5c4)[nH]c3c2)CC1 | 98.8% |
| Cc1ccc(C2CC(c3ccc(Nc4nc(NCCO)nc(Nc5ccc(Cl)cc5)n4)cc3)=NN2c2cc(Cl)cc(Cl)c2)cc1 (stereo not given) | 94.5% |

Each molecule was assayed on BT-549 breast in the same assay as above. Conditions: 10 µM unless noted.

| SMILES | growth |
| --- | --- |
| C=C1C(=O)O[C@H]2[C@H]1CC/C(COC(=O)/C=C\C(=O)O)=C\CC[C@@]1(C)O[C@@H]21 | 103% |
| CCCCC1CCc2cccc3c(SCC(=O)N(C)c4ccc(Cl)cc4)cc[n+]1c23 (stereo not given) | 115% |
| O=C(c1nc2ccccc2[nH]1)C1C(c2cccc([N+](=O)[O-])c2)C2CC3CCCCC3N2[C@@]12C(=O)Nc1cc(Cl)ccc12 (stereo not given in full) | 52.9% |
| O=C1/C(=C/c2ccc(O)cc2)COc2ccc(O)cc21 | 106% |
| O=C1/C(=C/c2ccc(O)cc2)COc2ccc(O)c(O)c21 | 57.5% |
| COc1cc2nc(NC3CCCC3)nc(NC3CCN(C(C)C)CC3)c2cc1OC | 76.7% |
| Cc1ccccc1CNC(=O)C1CN(c2ccc(Cl)cc2)N(c2ccc(Cl)cc2)C1=O (stereo not given) | 90.6% |
| COc1cc(C2CC(c3ccc(Nc4nc(NCCO)nc(N5CCOCC5)n4)cc3)=NN2c2cc(Cl)cc(Cl)c2)cc(OC)c1OC (stereo not given) | 75.3% |
| O=C(c1nc2ccccc2[nH]1)C1C(c2ccc([N+](=O)[O-])cc2)C2CC3CCCCC3N2[C@@]12C(=O)Nc1cc(Cl)ccc12 (stereo not given in full) | 46.9% |
| O=C(Cn1cc(COc2ncnc3c2cnn3-c2ccccc2)nn1)Nc1cccc2ccccc12 | 99.5% |
| CN1C(=O)N(C)C2Nn3c(s/c(=C\c4ccc(Cl)cc4Cl)c3=O)=NC21 (stereo not given) | 93.9% |
| O=Cc1cc2ccccc2nc1Nc1nccs1 | 88.9% |
| O=C1/C(=C/c2cccc(O)c2)COc2ccc(O)cc21 | 98.1% |
| COc1cc2nc(NC3CCC3)nc(NC3CCN(C(C)C)CC3)c2cc1OC | 72.5% |
| O=C(c1nc2ccccc2[nH]1)C1[C@@H](c2cccc(O)c2)C2CC3CCCCC3N2[C@@]12C(=O)Nc1cc(Cl)ccc12 (stereo not given in full) | 62.5% |
| CCN1C(=O)N(c2ccccc2)C2NN=c3s/c(=C4\C(=O)N(C(C)C)c5ccccc54)c(=O)n3C21 (stereo not given) | 12.7% |
| Cc1sc2ncn(CC(=O)Nc3ccc(S(N)(=O)=O)cc3)c(=O)c2c1C | 97.7% |
| COC(=O)c1c2c(c(C)[n+]([O-])c1C)C(=O)C(NCc1ccc(F)c(F)c1)=CC2=O | 66.4% |
| CNCCNc1nc2ccccc2c2c(=O)c3cccc(OC)c3sc12 | 73.1% |
| CNCCNc1nc2ccccc2c2c(=O)c3cccc(C)c3sc12 | 76.4% |

| SMILES | growth |
| --- | --- |
| COc1cc(/C=C2\Oc3cc(OCCCN4CCCC4)ccc3C2=O)cc(OC)c1 | 78.3% |
| COC(=O)[C@H](NC(=O)C1(C)CCC[C@]2(C)[C@H]3C[C@H]4C(C(C)C)=C[C@]3(CC[C@@H]12)[C@@H]1C(=O)CCC(=O)[C@@H]14)C(C)C (stereo not given in full) | 106% |
| COc1cc(/C=C2\CN(C)C/C(=C\c3cc(CN4CCCCC4)c(O)c(OC)c3)C2=O)cc(CN2CCCCC2)c1O | 61.3% |
| O=S(=O)(Nc1ncccn1)c1ccc(NC2Nc3nc4ccccc4nc3S2)cc1 (stereo not given) | 95.9% |
| O=C1CCC(N2C(=O)c3cccc(NCCCCCCOc4ccc(Nc5nccc(Nc6ccccc6)n5)cc4)c3C2=O)C(=O)N1 (stereo not given) | 65.1% |
| Cc1c(-c2csc(-n3nc(C(F)(F)F)cc3C(F)(F)F)n2)no[n+]1[O-] | 102% |
| O=C(NCc1ccccc1)C1CN(c2ccc(Cl)cc2)N(c2ccc(Cl)cc2)C1=O (stereo not given) | 83.4% |
| c1ccc2c(c1)oc1cc3sccc3nc12 | 89.5% |
| CCCCC1COc2cccc3c2N1C=C/C3=C\C(=O)N(C)c1ccccc1 (stereo not given) | 50.8% |
| COc1cc(/C=C/C(=O)c2ccc(Nc3nc(NCCO)nc(N4CCOCC4)n3)cc2)cc(OC)c1OC | 33.5% |
| Cc1cccc2c(=O)c3c(sc12)c(NCCCNCCO)nc1ccccc13 | 73% |
| COc1cc(/C=C2\CN(C)C/C(=C\c3cc(CN4CCCC4)c(O)c(OC)c3)C2=O)cc(CN2CCCC2)c1O | 94.1% |
| O=C(/C=C/c1ccc(C(F)(F)F)cc1)c1ccc(Nc2nc(NCCO)nc(N3CCOCC3)n2)cc1 | 61% |
| NCCOc1ccccc1/C=C1\c2ccccc2-c2ccc([N+](=O)[O-])cc21 | 84.8% |
| O=C(/C=C/c1ccc(F)cc1)c1ccc(Nc2nc(NCCO)nc(Nc3ccc(Cl)cc3)n2)cc1 | 72% |
| O=c1oc2ccc(Br)cc2c(=O)n1-c1ccc(Br)cc1F | -19.4% (active) |
| NCCNc1nc2ccccc2c2c(=O)c3cc(F)cc(Cl)c3sc12 | 84.8% |
| CCCN1CCN(c2ccc3nc(-c4ccc5nc(-c6cc(OC)ccc6OC)[nH]c5c4)[nH]c3c2)CC1 | 96.3% |
| Cc1ccc(C2CC(c3ccc(Nc4nc(NCCO)nc(Nc5ccc(Cl)cc5)n4)cc3)=NN2c2cc(Cl)cc(Cl)c2)cc1 (stereo not given) | 95.9% |
